# Reference: PMC7862700, “An all-to-all approach to the identification of sequence-specific readers for epigenetic DNA modifications on cytosine”
# Key:
# Assay in all cases: DAPPL (digital affinity profiling via proximity ligation, sequencing); 10 mM Tris-HCl pH 7.5, 50 mM NaCl, 1 mM DTT, 4% glycerol, room temperature, 30 min; GST-TFs on glutathione beads, 16-mer random dsDNA library, 0.1% formaldehyde crosslink after washing; high values mean tight binding
# FLI1 = target: T1, FLI1 (Homo sapiens, UniProt Q01543 1-452); details: protein: recombinant; tags: N-terminal GST; dsDNA, one strand shown
# T1 sequence: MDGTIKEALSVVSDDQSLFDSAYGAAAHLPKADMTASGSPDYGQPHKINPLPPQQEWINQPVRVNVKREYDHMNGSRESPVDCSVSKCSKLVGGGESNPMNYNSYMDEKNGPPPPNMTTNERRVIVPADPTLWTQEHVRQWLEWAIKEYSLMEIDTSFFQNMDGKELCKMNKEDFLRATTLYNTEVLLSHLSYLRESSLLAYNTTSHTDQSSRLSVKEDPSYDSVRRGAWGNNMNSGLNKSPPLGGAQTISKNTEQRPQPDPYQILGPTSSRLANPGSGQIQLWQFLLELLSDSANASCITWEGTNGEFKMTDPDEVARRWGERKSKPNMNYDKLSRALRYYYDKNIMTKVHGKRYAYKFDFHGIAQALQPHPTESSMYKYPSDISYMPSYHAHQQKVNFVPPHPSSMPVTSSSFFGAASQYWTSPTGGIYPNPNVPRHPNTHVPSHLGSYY
# Summary of the method: (§1)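 A tag-only sample was pooled with DNA-barcoded human transcription factors that had been expressed in yeast as GST fusions and captured on glutathione beads. The pools were incubated for 30 min at room temperature with 200 nmole of a random double-stranded 16-mer DNA library in Tris/NaCl/DTT/glycerol buffer, then washed, crosslinked with 0.1% formaldehyde, proximity-ligated (BsaI/T4 ligase, 1 h, 37 °C), PCR-amplified and sequenced on an Illumina NextSeq500. Binding signal is each hexamer's read frequency for a factor divided by its frequency for the tag-only sample.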
# ELK1 = target: T2, ELK1 (Homo sapiens, UniProt P19419 1-428); details: protein: recombinant; tags: N-terminal GST; dsDNA, one strand shown
# T2 sequence: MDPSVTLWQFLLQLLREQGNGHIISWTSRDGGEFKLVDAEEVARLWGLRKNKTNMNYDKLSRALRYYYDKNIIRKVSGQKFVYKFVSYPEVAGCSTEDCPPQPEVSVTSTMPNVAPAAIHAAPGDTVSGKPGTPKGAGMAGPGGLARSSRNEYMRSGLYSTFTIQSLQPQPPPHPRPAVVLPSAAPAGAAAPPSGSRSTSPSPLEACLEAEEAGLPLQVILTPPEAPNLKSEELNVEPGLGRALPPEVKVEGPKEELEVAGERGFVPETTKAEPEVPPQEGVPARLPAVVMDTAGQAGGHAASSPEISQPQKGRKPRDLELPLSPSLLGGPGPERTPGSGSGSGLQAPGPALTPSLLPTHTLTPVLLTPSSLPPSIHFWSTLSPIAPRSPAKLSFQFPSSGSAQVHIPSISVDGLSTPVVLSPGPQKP
# Summary of the method: as §1
# GABPA = target: T3, GABPA (Homo sapiens, UniProt Q06546 1-454); details: protein: recombinant; tags: N-terminal GST; dsDNA, one strand shown
# T3 sequence: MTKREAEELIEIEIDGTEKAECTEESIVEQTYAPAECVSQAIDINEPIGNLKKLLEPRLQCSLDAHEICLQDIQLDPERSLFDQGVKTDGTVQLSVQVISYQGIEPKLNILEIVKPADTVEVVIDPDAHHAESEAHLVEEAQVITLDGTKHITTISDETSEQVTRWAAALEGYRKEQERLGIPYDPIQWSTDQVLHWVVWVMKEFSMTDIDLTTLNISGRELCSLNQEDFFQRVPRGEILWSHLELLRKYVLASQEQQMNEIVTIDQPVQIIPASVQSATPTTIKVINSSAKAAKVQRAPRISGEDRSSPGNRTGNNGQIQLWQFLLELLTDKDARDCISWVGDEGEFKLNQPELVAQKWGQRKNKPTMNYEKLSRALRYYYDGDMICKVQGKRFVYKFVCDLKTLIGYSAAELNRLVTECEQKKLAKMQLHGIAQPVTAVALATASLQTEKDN
# Summary of the method: as §1
# ERG = target: T4, ERG (Homo sapiens, UniProt P11308 1-479); details: protein: recombinant; tags: N-terminal GST; dsDNA, one strand shown
# T4 sequence: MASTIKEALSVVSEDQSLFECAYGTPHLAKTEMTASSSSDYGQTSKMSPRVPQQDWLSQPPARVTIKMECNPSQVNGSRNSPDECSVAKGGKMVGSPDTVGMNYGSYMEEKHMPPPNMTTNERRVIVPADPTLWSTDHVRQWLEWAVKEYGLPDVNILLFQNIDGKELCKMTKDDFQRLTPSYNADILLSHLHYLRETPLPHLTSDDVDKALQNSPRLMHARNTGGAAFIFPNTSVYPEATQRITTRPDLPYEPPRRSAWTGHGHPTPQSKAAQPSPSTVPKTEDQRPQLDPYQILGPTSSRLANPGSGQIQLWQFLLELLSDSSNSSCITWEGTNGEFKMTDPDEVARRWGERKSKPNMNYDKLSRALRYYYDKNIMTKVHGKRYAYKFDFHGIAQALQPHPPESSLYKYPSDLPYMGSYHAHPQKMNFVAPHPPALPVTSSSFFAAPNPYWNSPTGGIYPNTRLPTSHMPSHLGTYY
# Summary of the method: as §1
# ELF1 = ELF1 (Homo sapiens, UniProt P32519 1-619); details: protein: recombinant; tags: N-terminal GST; dsDNA, one strand shown
# Chain of ELF1 (P32519 whole entry): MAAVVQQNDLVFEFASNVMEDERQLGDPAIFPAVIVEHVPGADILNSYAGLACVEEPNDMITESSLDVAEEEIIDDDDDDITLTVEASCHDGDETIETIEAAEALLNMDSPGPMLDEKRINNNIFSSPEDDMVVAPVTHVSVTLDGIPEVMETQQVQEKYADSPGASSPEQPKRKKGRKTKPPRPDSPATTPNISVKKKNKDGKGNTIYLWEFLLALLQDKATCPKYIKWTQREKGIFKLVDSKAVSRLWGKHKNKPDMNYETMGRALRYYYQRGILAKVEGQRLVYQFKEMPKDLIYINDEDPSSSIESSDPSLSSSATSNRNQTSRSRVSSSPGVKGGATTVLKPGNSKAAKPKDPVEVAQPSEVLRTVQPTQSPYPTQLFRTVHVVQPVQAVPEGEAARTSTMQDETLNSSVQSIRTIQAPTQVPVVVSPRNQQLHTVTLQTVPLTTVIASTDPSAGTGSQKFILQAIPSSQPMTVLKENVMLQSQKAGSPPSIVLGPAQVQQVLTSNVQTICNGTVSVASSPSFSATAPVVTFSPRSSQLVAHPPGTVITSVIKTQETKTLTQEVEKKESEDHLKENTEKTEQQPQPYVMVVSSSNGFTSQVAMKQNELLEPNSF
# Summary of the method: as §1
# EHF = target: T5, EHF (Homo sapiens, UniProt Q9NZC4 1-300); details: protein: recombinant; tags: N-terminal GST; dsDNA, one strand shown
# T5 sequence: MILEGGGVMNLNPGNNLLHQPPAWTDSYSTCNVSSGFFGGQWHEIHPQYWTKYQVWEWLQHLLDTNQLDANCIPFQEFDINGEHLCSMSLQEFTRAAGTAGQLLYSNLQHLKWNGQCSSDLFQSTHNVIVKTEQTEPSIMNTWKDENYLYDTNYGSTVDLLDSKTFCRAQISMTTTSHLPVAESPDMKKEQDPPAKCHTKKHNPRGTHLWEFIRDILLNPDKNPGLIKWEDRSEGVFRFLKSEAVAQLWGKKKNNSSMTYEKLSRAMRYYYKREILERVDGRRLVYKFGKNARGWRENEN
# Summary of the method: as §1
# SPI1 = SPI1 (Homo sapiens, UniProt P17947 1-270); details: protein: recombinant; tags: N-terminal GST; dsDNA, one strand shown
# Summary of the method: as §1
# SPIB = SPIB (Homo sapiens, UniProt Q01892 1-262); details: protein: recombinant; tags: N-terminal GST; dsDNA, one strand shown
# Chain of SPIB (Q01892 whole entry): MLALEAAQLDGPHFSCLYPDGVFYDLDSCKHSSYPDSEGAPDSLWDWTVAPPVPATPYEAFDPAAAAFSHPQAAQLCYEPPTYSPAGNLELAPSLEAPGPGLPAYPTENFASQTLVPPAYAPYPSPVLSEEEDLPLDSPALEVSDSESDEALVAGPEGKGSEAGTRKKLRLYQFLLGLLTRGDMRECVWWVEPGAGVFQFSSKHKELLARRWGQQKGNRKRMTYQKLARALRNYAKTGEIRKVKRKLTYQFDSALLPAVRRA
# Summary of the method: as §1
# ELK3 = target: T6, ELK3 (Homo sapiens, UniProt P41970 1-407); details: protein: recombinant; tags: N-terminal GST; dsDNA, one strand shown
# T6 sequence: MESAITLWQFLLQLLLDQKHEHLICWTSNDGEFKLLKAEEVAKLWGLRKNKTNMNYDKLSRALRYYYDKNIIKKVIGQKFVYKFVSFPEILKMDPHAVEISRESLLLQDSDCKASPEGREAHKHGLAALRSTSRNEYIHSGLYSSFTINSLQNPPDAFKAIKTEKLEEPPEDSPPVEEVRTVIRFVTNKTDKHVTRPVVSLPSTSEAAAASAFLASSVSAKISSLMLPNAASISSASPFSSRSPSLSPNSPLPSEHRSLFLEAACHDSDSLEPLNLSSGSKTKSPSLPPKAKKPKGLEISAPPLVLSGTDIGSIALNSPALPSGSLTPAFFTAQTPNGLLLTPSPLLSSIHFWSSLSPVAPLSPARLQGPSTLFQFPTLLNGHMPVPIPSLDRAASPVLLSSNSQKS
# Summary of the method: as §1
# FEV = target: T7, FEV (Homo sapiens, UniProt Q99581 1-238); details: protein: recombinant; tags: N-terminal GST; dsDNA, one strand shown
# T7 sequence: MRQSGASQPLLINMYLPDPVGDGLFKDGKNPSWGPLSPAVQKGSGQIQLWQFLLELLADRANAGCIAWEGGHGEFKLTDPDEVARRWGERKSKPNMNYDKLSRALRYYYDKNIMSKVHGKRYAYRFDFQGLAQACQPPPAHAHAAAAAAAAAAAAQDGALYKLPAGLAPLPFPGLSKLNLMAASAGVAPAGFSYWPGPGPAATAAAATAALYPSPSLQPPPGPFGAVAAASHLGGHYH
# Summary of the method: as §1
# ETV5 = ETV5 (Homo sapiens, UniProt P41161 1-510); details: protein: recombinant; tags: N-terminal GST; dsDNA, one strand shown
# Chain of ETV5 (P41161 whole entry): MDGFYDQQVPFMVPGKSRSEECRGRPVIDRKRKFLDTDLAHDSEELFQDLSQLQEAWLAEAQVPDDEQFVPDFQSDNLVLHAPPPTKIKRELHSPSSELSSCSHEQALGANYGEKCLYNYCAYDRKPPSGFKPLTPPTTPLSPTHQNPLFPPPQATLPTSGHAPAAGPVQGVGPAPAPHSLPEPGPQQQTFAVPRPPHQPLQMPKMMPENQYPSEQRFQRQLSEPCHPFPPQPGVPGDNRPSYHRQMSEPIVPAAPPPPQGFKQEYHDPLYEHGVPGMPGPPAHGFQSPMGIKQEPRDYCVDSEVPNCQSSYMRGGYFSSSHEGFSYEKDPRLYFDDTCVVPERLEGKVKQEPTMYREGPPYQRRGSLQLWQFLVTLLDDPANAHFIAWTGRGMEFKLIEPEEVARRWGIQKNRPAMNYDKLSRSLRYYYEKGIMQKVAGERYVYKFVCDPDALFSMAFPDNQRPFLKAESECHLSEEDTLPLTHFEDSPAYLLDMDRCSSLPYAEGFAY
# Summary of the method: as §1
# HSF1 = HSF1 (Homo sapiens, UniProt Q00613 1-529); details: protein: recombinant; tags: N-terminal GST; chain copies: 3; dsDNA, one strand shown
# Chain of HSF1 (Q00613 whole entry): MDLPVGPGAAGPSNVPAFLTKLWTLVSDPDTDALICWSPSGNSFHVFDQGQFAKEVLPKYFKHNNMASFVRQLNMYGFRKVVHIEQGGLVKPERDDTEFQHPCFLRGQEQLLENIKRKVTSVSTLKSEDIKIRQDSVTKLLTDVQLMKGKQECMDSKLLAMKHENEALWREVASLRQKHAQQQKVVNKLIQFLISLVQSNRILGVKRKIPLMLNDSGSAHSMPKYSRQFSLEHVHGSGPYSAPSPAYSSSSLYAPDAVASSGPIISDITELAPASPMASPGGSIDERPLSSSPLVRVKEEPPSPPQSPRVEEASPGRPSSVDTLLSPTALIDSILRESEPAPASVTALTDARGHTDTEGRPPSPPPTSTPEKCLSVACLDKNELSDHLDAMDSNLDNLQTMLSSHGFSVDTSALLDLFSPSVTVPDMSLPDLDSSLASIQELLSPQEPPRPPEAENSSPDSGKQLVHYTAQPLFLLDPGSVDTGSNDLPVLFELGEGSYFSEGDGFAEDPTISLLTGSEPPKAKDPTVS
# Summary of the method: as §1
# SPIC = target: T8, SPIC (Homo sapiens, UniProt Q8N5J4 1-248); details: protein: recombinant; tags: N-terminal GST; dsDNA, one strand shown
# T8 sequence: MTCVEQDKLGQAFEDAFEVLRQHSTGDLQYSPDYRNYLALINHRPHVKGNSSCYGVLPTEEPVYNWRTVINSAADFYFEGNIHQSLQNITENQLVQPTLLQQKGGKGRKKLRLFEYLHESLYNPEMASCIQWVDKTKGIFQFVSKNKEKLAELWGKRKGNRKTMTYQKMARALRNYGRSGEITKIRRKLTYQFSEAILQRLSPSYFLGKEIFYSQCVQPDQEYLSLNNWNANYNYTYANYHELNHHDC
# Summary of the method: as §1
# ELF4 = ELF4 (Homo sapiens, UniProt Q99607 1-663); details: protein: recombinant; tags: N-terminal GST; dsDNA, one strand shown
# Chain of ELF4 (Q99607 whole entry): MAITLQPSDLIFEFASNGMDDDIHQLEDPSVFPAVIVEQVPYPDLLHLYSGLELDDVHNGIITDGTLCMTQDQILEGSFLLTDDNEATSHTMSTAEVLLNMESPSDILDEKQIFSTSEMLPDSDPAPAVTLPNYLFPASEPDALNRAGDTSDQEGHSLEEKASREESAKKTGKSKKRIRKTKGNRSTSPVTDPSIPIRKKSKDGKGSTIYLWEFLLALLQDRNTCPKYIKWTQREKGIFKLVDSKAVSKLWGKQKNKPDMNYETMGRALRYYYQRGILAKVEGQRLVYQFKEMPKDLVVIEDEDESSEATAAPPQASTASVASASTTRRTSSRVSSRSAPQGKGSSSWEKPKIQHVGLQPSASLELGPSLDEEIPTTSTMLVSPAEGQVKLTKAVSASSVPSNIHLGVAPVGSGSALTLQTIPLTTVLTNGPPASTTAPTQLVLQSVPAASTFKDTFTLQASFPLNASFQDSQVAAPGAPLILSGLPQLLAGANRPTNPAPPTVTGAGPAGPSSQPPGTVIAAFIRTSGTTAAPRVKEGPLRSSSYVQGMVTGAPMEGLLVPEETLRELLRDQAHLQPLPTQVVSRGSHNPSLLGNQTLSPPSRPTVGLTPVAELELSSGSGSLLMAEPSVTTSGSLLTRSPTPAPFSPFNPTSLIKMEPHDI
# Summary of the method: as §1
# ELK4 = target: T9, ELK4 (Homo sapiens, UniProt P28324-2 1-405); details: protein: recombinant; tags: N-terminal GST; dsDNA, one strand shown
# T9 sequence: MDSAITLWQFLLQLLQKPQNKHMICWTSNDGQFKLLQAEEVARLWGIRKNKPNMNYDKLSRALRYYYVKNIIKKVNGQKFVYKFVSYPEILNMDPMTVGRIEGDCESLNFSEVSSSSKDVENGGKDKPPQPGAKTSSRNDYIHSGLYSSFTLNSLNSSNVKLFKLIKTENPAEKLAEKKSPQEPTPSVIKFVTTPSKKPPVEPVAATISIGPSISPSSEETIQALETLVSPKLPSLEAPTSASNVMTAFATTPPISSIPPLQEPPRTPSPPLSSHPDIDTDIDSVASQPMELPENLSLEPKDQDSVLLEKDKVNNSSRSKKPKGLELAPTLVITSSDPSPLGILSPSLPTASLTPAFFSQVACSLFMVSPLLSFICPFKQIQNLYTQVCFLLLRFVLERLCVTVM
# Summary of the method: as §1
# ETV2 = target: T10, ETV2 (Homo sapiens, UniProt O00321 1-342); details: protein: recombinant; tags: N-terminal GST; dsDNA, one strand shown
# T10 sequence: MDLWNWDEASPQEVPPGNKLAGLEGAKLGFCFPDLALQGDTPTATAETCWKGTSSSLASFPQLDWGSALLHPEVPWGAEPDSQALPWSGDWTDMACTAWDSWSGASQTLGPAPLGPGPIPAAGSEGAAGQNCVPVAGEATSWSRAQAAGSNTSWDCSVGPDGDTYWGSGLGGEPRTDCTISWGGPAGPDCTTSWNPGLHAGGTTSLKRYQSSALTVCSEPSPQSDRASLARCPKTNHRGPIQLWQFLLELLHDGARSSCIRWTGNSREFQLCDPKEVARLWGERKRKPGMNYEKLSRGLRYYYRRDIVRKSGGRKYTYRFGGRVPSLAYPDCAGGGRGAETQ
# Summary of the method: as §1
# ELF3 = target: T11, ELF3 (Homo sapiens, UniProt P78545 1-371); details: protein: recombinant; tags: N-terminal GST; dsDNA, one strand shown
# T11 sequence: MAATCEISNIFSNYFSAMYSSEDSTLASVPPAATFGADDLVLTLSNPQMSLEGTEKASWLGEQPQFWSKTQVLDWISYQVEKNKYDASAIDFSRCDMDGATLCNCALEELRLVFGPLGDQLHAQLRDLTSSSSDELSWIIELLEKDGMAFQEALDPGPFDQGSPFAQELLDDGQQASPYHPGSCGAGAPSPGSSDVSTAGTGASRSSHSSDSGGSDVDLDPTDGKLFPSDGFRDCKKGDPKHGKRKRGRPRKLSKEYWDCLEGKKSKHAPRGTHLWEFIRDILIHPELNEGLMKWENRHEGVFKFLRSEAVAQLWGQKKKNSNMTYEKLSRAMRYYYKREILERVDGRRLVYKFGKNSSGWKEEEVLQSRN
# Summary of the method: as §1
# CRX = CRX (Homo sapiens, UniProt O43186 1-299); details: protein: recombinant; tags: N-terminal GST; dsDNA, one strand shown
# Chain of CRX (O43186 whole entry): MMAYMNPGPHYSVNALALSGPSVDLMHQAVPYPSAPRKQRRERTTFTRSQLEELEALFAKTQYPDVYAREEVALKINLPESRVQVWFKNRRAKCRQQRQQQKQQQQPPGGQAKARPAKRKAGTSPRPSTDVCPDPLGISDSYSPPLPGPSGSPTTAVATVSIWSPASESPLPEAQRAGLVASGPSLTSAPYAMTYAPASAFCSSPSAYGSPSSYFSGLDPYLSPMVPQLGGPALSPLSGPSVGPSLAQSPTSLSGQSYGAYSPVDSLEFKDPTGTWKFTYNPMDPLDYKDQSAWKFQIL
# Summary of the method: as §1
# ETV1 = ETV1 (Homo sapiens, UniProt P50549 1-477); details: protein: recombinant; tags: N-terminal GST; dsDNA, one strand shown
# Chain of ETV1 (P50549 whole entry): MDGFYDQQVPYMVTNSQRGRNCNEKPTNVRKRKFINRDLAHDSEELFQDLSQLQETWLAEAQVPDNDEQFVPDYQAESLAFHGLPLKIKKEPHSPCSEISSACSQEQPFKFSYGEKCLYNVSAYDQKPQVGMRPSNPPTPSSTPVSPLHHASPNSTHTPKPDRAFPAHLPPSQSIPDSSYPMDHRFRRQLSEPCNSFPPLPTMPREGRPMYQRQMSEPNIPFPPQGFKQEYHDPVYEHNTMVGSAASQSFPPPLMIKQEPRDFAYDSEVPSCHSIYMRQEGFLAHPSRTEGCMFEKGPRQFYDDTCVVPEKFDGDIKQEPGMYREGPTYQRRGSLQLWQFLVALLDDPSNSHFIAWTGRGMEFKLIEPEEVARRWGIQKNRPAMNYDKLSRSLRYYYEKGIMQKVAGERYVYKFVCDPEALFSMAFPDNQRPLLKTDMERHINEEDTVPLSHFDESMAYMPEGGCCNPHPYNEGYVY
# Summary of the method: as §1
sequence,measurement,setting,value
AGCCCT,binding signal,FLI1,"1.03 fold enrichment (6-mer frequency, TF over GST control)"
same,binding signal,ELK1,"1.14 fold enrichment (6-mer frequency, TF over GST control)"
same,binding signal,GABPA,"1.11 fold enrichment (6-mer frequency, TF over GST control)"
same,binding signal,ERG,"1.09 fold enrichment (6-mer frequency, TF over GST control)"
same,binding signal,ELF1,"1.07 fold enrichment (6-mer frequency, TF over GST control)"
same,binding signal,EHF,"1.18 fold enrichment (6-mer frequency, TF over GST control)"
same,binding signal,SPI1,"1.09 fold enrichment (6-mer frequency, TF over GST control)"
same,binding signal,SPIB,"1.14 fold enrichment (6-mer frequency, TF over GST control)"
same,binding signal,ELK3,"1.07 fold enrichment (6-mer frequency, TF over GST control)"
same,binding signal,FEV,"1.14 fold enrichment (6-mer frequency, TF over GST control)"
same,binding signal,ETV5,"1.08 fold enrichment (6-mer frequency, TF over GST control)"
same,binding signal,HSF1,"1.09 fold enrichment (6-mer frequency, TF over GST control)"
same,binding signal,SPIC,"1.25 fold enrichment (6-mer frequency, TF over GST control)"
same,binding signal,ELF4,"1.06 fold enrichment (6-mer frequency, TF over GST control)"
same,binding signal,ELK4,"1.14 fold enrichment (6-mer frequency, TF over GST control)"
same,binding signal,ETV2,"1.18 fold enrichment (6-mer frequency, TF over GST control)"
same,binding signal,ELF3,"1.1 fold enrichment (6-mer frequency, TF over GST control)"
same,binding signal,CRX,"1.25 fold enrichment (6-mer frequency, TF over GST control)"
same,binding signal,ETV1,"1.05 fold enrichment (6-mer frequency, TF over GST control)"
